The panel holds about 79,000 compounds, 15% with a hit somewhere; the sample as a whole holds those more often. No stated cut-off is given here; in the data, active means growth inhibition above about 70%; inactive means the rest.
How the values were obtained:
[1] = NCI Yeast Anticancer Drug Screen. Data for the rad50 strain (AID 155);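 further: 0% = growth of vehicle-only cultures of the same strain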; settings: S. cerevisiae rad50 strain growth inhibition; at 50.0 µM; stronger effect = higher value
Method in brief: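 Yeast carrying a defined DNA repair defect were exposed to test compounds, and growth was compared with vehicle-treated controls to give percent inhibition.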

[2] = NCI Yeast Anticancer Drug Screen. Data for the mec2-1 strain (AID 157); settings: S. cerevisiae mec2-1 strain, at 50.0 µM, stronger effect = higher value
Method in brief: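 Vehicle-treated cultures served as reference for growth inhibition of compound-exposed mec2-1 yeast.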

[3] = NCI Yeast Anticancer Drug Screen. Data for the cln2 rad14 strain (AID 165);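 further: 0% = growth equal to vehicle treated cultures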; settings: S. cerevisiae cln2 rad14 strain, at 50.0 µM, stronger effect = higher value
Method in brief: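 Each compound was tested on cln2 rad14 yeast. Inhibition of growth was calculated against vehicle-exposed controls.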

[4] = NCI Yeast Anticancer Drug Screen. Data for the bub3 strain (AID 167); settings: S. cerevisiae bub3 mutant strain, at 50.0 µM, stronger effect = higher value
Method in brief: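 Compounds were applied to a genetically altered yeast strain carrying a cell-cycle control defect. Growth inhibition was scored against vehicle-treated controls.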

[5] = NCI Yeast Anticancer Drug Screen. Data for the mlh1 rad18 strain (AID 175); settings: S. cerevisiae mlh1 rad18 strain growth inhibition; at 50.0 µM; stronger effect = higher value
Method in brief: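 Vehicle-treated cultures served as the reference for growth inhibition in a yeast strain carrying DNA damage repair alterations exposed to each compound.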

Measured: growth inhibition

O=C(O)CSCSCC(=O)O
inactive: [1] 1.45% | [2] -26.4% | [3] 20.2% | [4] 4.8% | [5] 3.1%

c1ccc(CN2COc3c(ccc4c3OCN(Cc3ccccc3)C4)C2)cc1
inactive: [1] 7.4% | [2] 20.8% | [3] -22.7% | [4] 9.7% | [5] 8.3%

CCOC(=O)c1[nH]c(C)c(C(=O)O)c1C
inactive: [1] -4.45% | [2] -26.3% | [3] -24.9% | [4] -23.8% | [5] -11.2%

Cc1ccc(C(O)C2CC2)cc1 (stereo not given)
inactive: [1] -24.2% | [2] -38.6% | [3] 11.4% | [4] -21.6% | [5] -0.65%

From PubChem BioAssay (NCI)
